Screening data deposited in PubChem by several laboratories.
PrPC TRFRET = reduces human prion protein on the cell surface; P04156; cell surface PrPC, TR-FRET read-out; inhibition, % at 13.8 µM; 370,000 compounds, 0.43% hits; AID 720596; in the data active = inhibition above about 24%
RN4220 kill = S. aureus RN4220 growth inhibition. OD600, 16 h. inhibition, % (concentration not given with the values). 330,000 compounds, 0.33% hits. AID 1259311; in the data active = inhibition above about 85%
BJeLR viability = BJeLR cell viability loss. BJeLR (HRASV12) viability, CellTiter-Glo ATP luminescence, 48 h. inhibition, % (no concentration beside the values). AID 1554. 300,000 compounds, 0.17% hits; in the data active = inhibition above about 50%
ugtP null kill = kills S. aureus RN4220 lacking UgtP. S. aureus RN4220 ugtP deletion, OD600 growth, 16 h. growth inhibition, % (concentration not given with the values). 330,000 compounds, 0.54% hits. AID 1259309; in the data active = growth inhibition above about 68%
A number is an active result; - = inactive; . = not tested or not shown. An excerpt weighted towards active compounds, which were near 0.95% of everything screened.

SMILES	PrPC TRFRET	RN4220 kill	BJeLR viability	ugtP null kill
O=C(NN=Cc1cc(Cl)ccc1O)c1ccc(Br)cc1	.	-	.	90
COCCOC(=O)c1[nH]c2c(c1C)C(=O)CC(c1cccs1)C2 (configuration not stated)	-	-	-	-
Cc1ccc(NS(=O)(=O)c2ccc3c(c2)NC(=O)CCS3)c(Br)c1	-	98	-	96
O=C1Nc2ccccc2/C1=C/C(=O)c1cccs1	-	-	-	94
O=C(NC(=S)Nc1ccc(O)cc1)C1CCCC1	-	-	.	87
CC(=NNc1cccc(Cl)c1)C1(C)N(O)C(C)(C)C(c2ccco2)=[N+]1[O-] (configuration not stated)	.	-	.	-
Cn1cnc([N+](=O)[O-])c1S(=O)(=O)Oc1cccc2ccccc12	-	-	.	91
CCCC(=O)OCCNc1cc(Sc2nc3ccccc3[nH]2)c2nonc2c1[N+](=O)[O-]	-	96	-	100
C[C@]1(OC(=O)C=Cc2ccccc2)CC(O)[C@]2(O)C=COC(OC3OC(CO)C(O)C(O)C3O)C21 (some centres not stated)	.	-	.	-
CCc1ccccc1NCC(=O)Nc1ccc(Cl)c(C(F)(F)F)c1	-	-	-	90
Cn1cnc([N+](=O)[O-])c1Oc1cccc2ccccc12	-	-	-	-
CC(C)(C)c1ccc(OCc2ccc(C(=O)NN=Cc3ccc(O)c(O)c3)cc2)cc1	.	-	.	93.7
CC(=NO)c1oc2ccc3c(C)cc(=O)oc3c2c1C	.	-	.	-
CCCc1sc(NN=Cc2ccccn2)nc1-c1ccc(F)cc1	.	-	.	-
Cc1ccc(-n2nnnc2SC(C(=O)c2c[nH]c3ccccc23)c2ccccc2)cc1 (configuration not stated)	-	-	-	90
COc1cc2ccccc2cc1C(=O)Nc1ccc(C)cc1	-	-	-	-
COc1ccc(C=NNc2cc(OC)ncn2)cc1	.	-	.	-
CCOc1cc(CNCc2ccncc2)cc(Br)c1OCc1ccccc1F	-	-	-	92
COc1ccc2nc(N3CCC(C)CC3)c(C#N)cc2c1	-	-	-	89
COc1ccc(S(=O)(=O)N2CCOC23CCN(C(=O)c2c(F)cccc2Cl)CC3)cc1	-	-	-	-
CCOc1ccc(Nc2nc(N3CCCCC3)nc(N3CCCCC3)n2)cc1	-	-	-	92.3
CCO[C@H]1OC(C(=O)NCc2ccccc2)=C[C@@H](c2ccc(C(F)(F)F)cc2)[C@@H]1CCCO	-	.	-	.
O=C(NN=CC1CC=CCC1)c1cc(-c2cccnc2)nc2ccccc12 (configuration not stated)	.	-	.	-
N/C(=N\OC(=O)c1ccco1)c1ccc(Br)cc1	-	-	-	-
O=C(NCc1ccccc1)c1nc(S(=O)(=O)Cc2ccccc2)ncc1Cl	-	-	-	-
SMILES	PrPC TRFRET	RN4220 kill	BJeLR viability	ugtP null kill
CCC(=O)NN=C(C)CC(=O)Nc1cc(Cl)ccc1C	.	-	.	-
CCOC(=O)c1oc2ccc(Br)cc2c1NC(=O)CN1CCN(C)CC1	-	-	.	91
CC(=O)c1c(N2CCOCC2)nc2ccc(Br)cc2c1-c1ccccc1	-	-	-	85
Clc1ccc(/C=C/c2nc3ccccc3[nH]2)c(Cl)c1	-	-	-	91.6
Cc1[nH][nH]c(=O)c1C(c1c(C)[nH][nH]c1=O)c1cn(Cc2cccc3ccccc23)c2ccccc12	-	-	.	94
CC(C)(C)c1ccc(OCC(=O)NNC(=S)NC(=O)c2ccco2)c(Br)c1	-	99	-	98
COc1cc2c(cc1NC(=O)Nc1ccccc1)oc1ccccc12	-	-	-	84.2
CC(=O)N1c2ccccc2Oc2cc3ccccc3cc21	-	-	-	-
CC(C)Cc1nc(N2CCC(C(N)=O)CC2)c2nnn(Cc3ccccc3)c2n1	-	-	-	-
O=C(N/N=C/c1c(O)n(C2CCCCC2)c(=S)[nH]c1=O)c1ccccc1O	-	-	-	92
C=CCn1c(=O)c2ccccc2n2c(SCC(=O)O)nnc12	-	-	-	-
O=C(CCCCCn1c(=S)[nH]c2ccc(Br)cc2c1=O)NCC1CCCO1 (configuration not stated)	-	-	-	-
COC(=O)c1ccc(Cl)c(-c2ccc(C=NNC(=O)Nc3ccccc3)o2)c1	.	-	.	-
Cc1ccccc1OCC(O)CNC1CCC(NCC(O)COc2ccccc2C)CC1 (configuration not stated)	-	.	89	.
S=C1NCC(CC2CCCCC2)N1CCc1cccc2ccccc12 (configuration not stated)	.	-	.	-
Cc1cccc(C2(c3cccc(C)c3)CC2C(=O)Nc2ccc([N+](=O)[O-])cc2O)c1 (configuration not stated)	-	100	-	100
COc1ccc(OC)c(Nc2nc(N)nc(CCl)n2)c1	-	-	120.5	-
C=CCOc1cccc(C2C(C(=O)c3cc4ccccc4o3)=C(O)C(=O)N2c2cc(C)on2)c1 (configuration not stated)	-	100	-	100
CC(C)(C)C1CCc2c(sc(NC(=O)CSc3ncn[nH]3)c2C#N)C1 (configuration not stated)	-	-	-	88
Cc1c2ccncc2c(C)c2c1[nH]c1ccccc12	.	98	-	100
COc1cccc2sc3ccc(C#Cc4ccc(N)cc4)cc3c(=O)c12	-	-	-	-
CNc1nc(-c2ccccn2)nnc1-c1ccccc1	-	-	-	-
COc1ccc(OC)c(S(=O)(=O)N2CCC(C(=O)NCc3cccs3)CC2)c1	-	.	.	.
O=c1c2ccccc2nc(/C=C/c2ccc(O)c(O)c2)n1-c1ccccc1	-	-	-	-
Cc1cc2nc(C3CCN(Cc4nnnn4Cc4ccccc4)CC3)[nH]c2cc1C	-	-	-	-
SMILES	PrPC TRFRET	RN4220 kill	BJeLR viability	ugtP null kill
c1ccc(CN2CCN(c3ncnc4sccc34)CC2)cc1	-	.	.	.
CCC1OC(=O)C(C)C(OC2C[C@@](C)(OC)C(O)C(C)O2)C(C)C(OC2OC(C)CC(N(C)C)C2O)[C@](C)(OC)CC(C)C(=O)C(C)C(O)[C@]1(C)O (some centres not stated)	.	100.6	.	100.0
CCOC1OC(C(=O)O)=CC(c2ccc3c(c2)OCO3)C1CCCO (configuration not stated)	.	-	.	-
Cc1ccc(S(=O)(=O)Nc2nc3ccc(N)cc3s2)cc1	-	-	-	84
COc1ccc(C=NN2CCOCC2)cc1OCc1ccccc1	.	-	.	-
CCC(CO)[n+]1c(C)cc(/C=C2\Sc3ccccc3N2Cc2ccccc2)cc1C (configuration not stated)	-	100	.	100
CCOc1ccc(CN=C(N)N=C(N)N)cc1Cl	-	-	-	-
C/C(=N\NC(=O)c1ccccc1NC(=O)c1ccc(Cl)cc1)c1ccncc1	-	.	132	.
COc1ccc(F)cc1CN1CCN(C(=O)CCC(=O)Nc2nnc(CC(C)C)s2)CC1	-	-	62	-
Cc1cc(C)nc(NS(=O)(=O)c2ccc(NC(=S)NC(=O)C3CCCC3)cc2)n1	-	-	-	86
